High-throughput results (PubChem BioAssay)
HCMV antiviral = blocks human cytomegalovirus replication; activity change, negative = inhibition, % at 57.5 µM; AID 1259415; HFF cells, HCMV-luciferase reporter, 72 h; stronger effect = lower value; 410,000 tested, 4.5% active; in the data active = activity change below about -60%; inconclusive = no clear call, values can overlap the other calls; inactive = above about -39%
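Human foreskin fibroblasts infected with luciferase-reporter HCMV at MOI 1 PFU/cell, compounds at two doses. Luciferase measured 72 h post infection; normalized to buffer-only basal and Salinomycin (10uM) controls.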
HCV inhibitor = inhibitors of hepatitis C virus infection; AID 651820; 340,000 tested, 3.4% active; Potency, µM (top dose mostly 41.8 µM), inactives show at the top dose activity change, negative = inhibition, most hits filed as inhibitors; Huh7.5.1 HCVcc-Cre infection, luciferase reporter, 44 h; also: potency is read from the fitted curve at half-maximal effect
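Compounds are dispensed onto cells plated 4 h earlier at 1,000 per well, with HCVcc-Cre virus (about 0.5 moi) added next. Following 44 h of culture, luminescent signal is measured for 15 sec after 15 min with substrate at room temperature.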
Pf growth 96h = inhibits malaria parasite growth, 96 h. P. falciparum luciferase reporter growth, 96 h. Potency, µM (highest dose often 28.7 µM), for inactives: at the top dose activity change, negative = inhibition, usual class: inhibitors. 320,000 tested, 6.9% active. AID 504834; also: potency is read from the fitted curve at half-maximal effect
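P. falciparum expressing integrated firefly luciferase, in erythrocytes at 2% hematocrit, 0.05% parasitemia, incubated with compounds 96 h at 37 C, 5% CO2. Growth inhibition read as loss of luminescence; two-generation exposure targets delayed-death apicoplast inhibitors.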
Pf growth 48h = P. falciparum growth inhibition at 48 hours (one generation) | 310,000 tested, 5.9% active | P. falciparum luciferase growth in erythrocytes, 48 h | Potency, µM (titrated, usually from 28.7 µM), for the others: at the top dose activity change, negative = inhibition, most hits filed as inhibitors; also: potency is read from the fitted curve at half-maximal effect
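Erythrocytes infected with P. falciparum carrying an integrated firefly luciferase reporter (2% hematocrit, 0.1% parasitemia final) were exposed to compounds in RPMI 1640 with 0.5% Albumax at 37 C, 5% CO2. Growth inhibition was scored as reduced luminescence.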
Active calls of the source: *; ? = inconclusive; · = no result given; [ ] = dose if it differs, or a comment. Sampled rows, rich in hits. Any-hit rate of the full collection: about 13%. Unless noted, calls follow the shape of the dose curve; as a rule, active = well fitted inhibition curve with a large enough effect; inconclusive = small, poorly fitted or top-dose-only effect, or another doubt; inactive = no such curve, though single readings can be large or run the other way. % is scaled to controls: 0 for no effect and ±100 for the full control effect.

SMILES | HCMV antiviral | HCV inhibitor | Pf growth 96h | Pf growth 48h
CCOc1ccc(NC(=O)CN(C)C(=O)c2cc(S(=O)(=O)N(C)C)ccc2N2CCCC2)cc1OCC | -7 | 21% | -19% | 10µM*
CCOC(=O)c1c(NC(=O)CSc2cn(CCNC(=O)c3ccc(OC)cc3)c3ccccc23)sc2c1CCC2 | -11 | · | · | ·
CC(C)CN(CCCNC(=O)c1cn(C)c2ccc(S(=O)(=O)N(C)C3CCCCC3)cc2c1=O)CC(C)C | 2 | · | · | ·
O=S(=O)(c1ccc(-c2csc(Nc3ccc(F)cc3)n2)cc1)N1CCCC1 | -10 | ? | 163% | 17%
O=C(Cn1nc(CNc2ccc(Cl)cc2)[n+]2c1CCCCC2)c1ccccc1 | ? | 13% | ? | 0.93µM*
COc1ccc(CNC(=O)c2c([S-])n(-c3ccc(C)cc3)c3cccc[n+]23)cc1 | -12 | ? | 10µM* | ?
Cc1ccc2c(CC(=O)NCc3ccccc3)coc2c1C | 14 | · | · | ·
COc1ccc(OC)c(Nc2cc(C)nc3ccc(C)cc23)c1 | -13 | 22µM* | · | ·
COC(=O)C1=C(C)N(c2cc(C)cc(C)c2)/C(=C/c2ccco2)C1=O | -35 | 3% | 5% | 8.3µM*
COc1cccc(NC(=O)c2nc(S(C)(=O)=O)ncc2Cl)c1 | -103* | ? | 30% | 13%
Cc1ccc(Cl)c(OCC(=O)NCC(c2cccs2)N2CCOCC2)c1 (stereo unspecified) | -68* | 13µM* | ? | ?
Cc1cc(C(c2ccc(C)o2)c2ccc(C)o2)c(O)c([N+](=O)[O-])c1 | 23 | -9% | -12% | ·
CCOC(=O)C1(CCOc2ccccc2)CCN(Cc2ccncc2)CC1 | -34 | ? | ? | ?
CC(/C=C/c1ccccc1)=N\Nc1ccccc1[N+](=O)[O-] | -73* | -15% | -26% | 97%
O=C(CSc1n[nH]c(-c2cccnc2)n1)Nc1ccccc1 | 20 | 14% | ? | -21%
CNC(=S)NNc1nc(-c2ccccc2)c2cc(Cl)ccc2n1 | -72* | -7% | · | ·
CCN1C(=O)C(CC(=O)Nc2ccc(OC)cc2)N(CCCN2CCN(c3ccc(OC)cc3)CC2)C1=S (stereo unspecified) | -7 | 11µM* | ? | ?
CCCCc1nc2ccccc2n2c(-c3ccc(OC)cc3)c3c(=O)n(C)c(=O)n(C)c3c12 | 16 | · | · | ·
Cn1c(=O)c2c(nc(NCc3ccccc3)n2CC(=O)NCc2ccccc2)n(C)c1=O | -22 | -10% | 56% | -2%
Fc1cccc(/C=N/Nc2nncc3ccccc23)c1 | 201 | 4% | 261% | ·
Cc1cccc(NC(=O)CSCC(=O)Nc2cc(Cl)ccc2N2CCOCC2)c1 | ? | ? | ? | 12µM*
O=S(=O)(NCCc1cccs1)c1ccc(Br)cc1 | 72 | 4% | 8% | 35%
Cc1nn(-c2ccc(F)cc2)c(-n2cccc2)c1C(=O)N1CCN(c2ccc(F)cc2)CC1 | -10 | · | · | ·
Cc1ccn2c(=O)cc(COc3ccc(NC(=O)c4ccccc4F)cc3)nc2c1 | 1 | · | · | ·
COc1ccccc1NS(=O)(=O)c1cc(NC(=O)Nc2ccc(Cl)cc2Cl)ccc1N1CCCCC1 | -62* | ? | ? | ?
SMILES | HCMV antiviral | HCV inhibitor | Pf growth 96h | Pf growth 48h
Cc1ccc(-c2cc3ncc4c(n3n2)-c2cc(Cl)ccc2OC4)cc1 | 21 | · | · | ·
CNC(=O)c1cccnc1Nc1cccc(C(F)(F)F)c1 | 14 | 10µM* | 77% | 45%
COc1ccc(Cl)cc1S(=O)(=O)Nc1ccncc1 | 14 | 19% | 0% | 0%
Cc1onc(-c2c(F)cccc2Cl)c1C(=O)NC1C(=O)N2C1SC(C)(C)C2C(=O)O (stereo unspecified) | · | · | -23% | -14%
CCOC(=O)c1ccc(NC(=O)CS(=O)(=O)Cc2nc(-c3ccc(C)cc3)oc2C)cc1 | -23 | · | · | ·
C=CCOc1c(Br)cc(CNc2ccc(NC(=O)C(C)C)c(OC)c2)cc1OCC | 38 | -6% | ? | 9.3µM*
COc1ccc(C(=O)NC(=S)NNC(=O)[C@H]2C[C@@H]2c2ccccc2)cc1OC | ? | ? | 1.5µM* | ?
O=C(c1cc(COc2ccc(F)cc2Cl)on1)N1CCC(c2ccncc2)CC1 | -67* | 13µM* | -1% | -30%
CC1CCC(NC(=O)Cn2c3c(c(-c4ccccc4Cl)cc2=O)CCC3)CC1 (stereo unspecified) | -23 | 11µM* | -17% | ?
O=C(Cn1c(=O)oc2cc(S(=O)(=O)N3CCCCCC3)ccc21)NC1CCCCCCC1 | 29 | -17% | 12µM* | ·
COc1ccc(C(=O)NCC2(c3ccccc3)CCOCC2)cc1[N+](=O)[O-] | -25 | -3% | ? | -24%
Cc1cccc(-c2nc3ccccc3n2Cc2ccccc2)c1 | -19 | · | · | ·
COc1cc2c(C(=O)N3CCN(c4ccccc4C)CC3)c(C)oc2cc1Br | -37 | 11µM* | 41% | -2%
CCCOc1cccc(C(=O)Nc2ccc(-c3nc4ccccc4o3)cc2)c1 | -1 | · | · | ·
CC(C)(C)C(=O)CN1C(=O)NC(c2ccccc2)(c2ccccc2)C1=O | 6 | 17% | ? | ?
O=C(N/N=C/c1ccncc1)C1CC1(c1ccccc1)c1ccccc1 (stereo unspecified) | -5 | -10% | 5.2µM* | ?
COc1ccccc1CNc1nccn(-c2ccccc2)c1=O | 55 | · | · | ·
Cc1ccc(CNC(=S)NC2CCCCC2)cc1 | -33 | -15% | ? | -13%
Cc1ccc(C(=O)Nc2cc3ccccc3oc2=O)cc1 | -67* | -16% | 11% | 14%
O=C(c1cnccn1)N1CCc2ccccc21 | -8 | 14% | ? | 18%
C=CCN=C1NN=C(c2cc(C)n(CCOC)c2C)CS1 | -96* | -4% | -74% | ?
CCOC(=O)C1CCCN(S(=O)(=O)c2cc(C(=O)OC)n(C)c2)C1 (stereo unspecified) | -60* | 6.3µM* | 36% | 4%
COc1ccc(/C=C2\SC(=N)N(c3nccs3)C2=O)cc1OC | -94* | ? | ? | ?
COC(=O)c1ccccc1NC(=O)c1cc(CN2CCOCC2)on1 | 13 | · | · | ·
CCS(=O)(=O)N1CCC(C(=O)Nc2cc(Cl)ccc2O)CC1 | 19 | -5% | 32% | 0%
SMILES | HCMV antiviral | HCV inhibitor | Pf growth 96h | Pf growth 48h
CC(Oc1ccc(Cl)cc1)C(=O)Nc1ccccc1N1CCOCC1 (stereo unspecified) | -28 | ? | · | ·
COc1ccccc1N(C)S(=O)(=O)c1ccc(C(=O)NCCc2ccc(F)cc2)cc1 | -33 | ? | ? | ?
COc1cc2c(cc1OC)-c1cc3ccc4c(c3c[n+]1CC2)OCO4 | -33 | -13% | 0.15µM* | 1µM*
CCOC(=O)[C@H]1[C@H]2COc3cc(OC)ccc3[C@@H]2N2C(=O)CN(Cc3ccc(C)cc3)C(=O)[C@@]12C | -17 | 2% | 2.6µM* | 10µM*
CC(=O)Nc1sc2c(c1C(c1ccc(F)cc1)N1CCOCC1)CCCC2 (stereo unspecified) | -86* | 8% | 1.2µM* | ·
CC(C)C[C@H]1CNC(=S)N1C[C@H]1CCCN1C[C@H](Cc1ccc(O)cc1)N1C[C@H](Cc2ccc(O)cc2)N(CC2CCCCCC2)C1=S | -83* | · | · | ·
CCN1CCN(CC(=O)Nc2ccc(S(=O)(=O)N3C(C)CCCC3C)cc2)CC1 (stereo unspecified) | -99* | 16% | -23% | 39%
O=C(Nc1ccc(S(=O)(=O)NC2=NCCCCC2)cc1)c1cccs1 | -102* | ? | · | ·
